# Measured values taken from ChEMBL document CHEMBL4513141, “CO-ADD screening of NIH (USA) - Clinical Collection” (2021).
# Measured potencies and affinities stand elsewhere.
# How the values were obtained:
# Staphylococcus aureus = conditions: Concentration 20 uM; ASSAY_TEST Inhibition of Bacterial Growth; detection method Absorption (OD600); MEDIA CAMHB; plate type 384well; NBS; CORNING #3640; time 18 hr
# Escherichia coli = conditions: Concentration 20 uM; ASSAY_TEST Inhibition of Bacterial Growth; detection method Absorption (OD600); MEDIA CAMHB; plate type 384well; NBS; CORNING #3640; time 18 hr
compound,measurement,setting,value
CN(C)CCC(c1ccc(Cl)cc1)c1ccccn1.O=C(O)/C=C\C(=O)O (stereo unspecified) [CHLORPHENIRAMINE MALEATE],Inhibition,Staphylococcus aureus,-22.38%
same,Inhibition,Escherichia coli,7.3%
Cl.O=C(c1ccc(OCCN2CCCCC2)cc1)c1c(-c2ccc(O)cc2)sc2cc(O)ccc12 [RALOXIFENE HYDROCHLORIDE],Inhibition,Staphylococcus aureus,16.87%
same,Inhibition,Escherichia coli,-1.03%
CC(N/C(=N\C#N)Nc1ccncc1)C(C)(C)C.O (stereo unspecified),Inhibition,Staphylococcus aureus,-1.94%
same,Inhibition,Escherichia coli,-6.33%
CN1C(=O)CC[C@H]1c1cccnc1 [COTININE],Inhibition,Staphylococcus aureus,-20.45%
same,Inhibition,Escherichia coli,7.12%
CC(=O)OCC(=O)[C@@]1(O)CC[C@H]2[C@@H]3CCC4=CC(=O)CC[C@]4(C)[C@H]3C(=O)C[C@@]21C [CORTISONE ACETATE],Inhibition,Staphylococcus aureus,12.24%
same,Inhibition,Escherichia coli,5.41%
CNCCCC12CCC(c3ccccc31)c1ccccc12.Cl [MAPROTILINE HYDROCHLORIDE],Inhibition,Staphylococcus aureus,15.07%
same,Inhibition,Escherichia coli,6.19%
COc1cc2c(cc1OC)C(=O)C(CC1CCN(Cc3ccccc3)CC1)C2.Cl (stereo unspecified) [DONEPEZIL HYDROCHLORIDE],Inhibition,Staphylococcus aureus,12.57%
same,Inhibition,Escherichia coli,-6.95%
Cc1cccc(Nc2ccccc2C(=O)O)c1C [MEFENAMIC ACID],Inhibition,Staphylococcus aureus,15.6%
same,Inhibition,Escherichia coli,6.03%
O.OC[C@H]1O[C@@H](n2cnc3c(NC4CCCC4)nc(Cl)nc32)[C@@H](O)C1O (stereo partly specified),Inhibition,Staphylococcus aureus,16.71%
same,Inhibition,Escherichia coli,-5.97%
CC(C)Oc1ccc2c(=O)c(-c3ccccc3)coc2c1 [IPRIFLAVONE],Inhibition,Staphylococcus aureus,16.93%
same,Inhibition,Escherichia coli,5.9%
Cc1ccc(S(=O)(=O)NC(=O)NN2CCCCCC2)cc1 [TOLAZAMIDE],Inhibition,Staphylococcus aureus,2.29%
same,Inhibition,Escherichia coli,-1.66%
C#C[C@]1(O)CC[C@H]2[C@@H]3[C@H](C)CC4=C(CCC(=O)C4)[C@H]3CC[C@@]21C [TIBOLONE],Inhibition,Staphylococcus aureus,12.93%
same,Inhibition,Escherichia coli,2.02%
COc1c2occc2cc2ccc(=O)oc12 [METHOXSALEN],Inhibition,Staphylococcus aureus,13.34%
same,Inhibition,Escherichia coli,-6.11%
Cl.O.O=C1N(c2ccccc2)c2ccccc2C1(Cc1ccncc1)Cc1ccncc1,Inhibition,Staphylococcus aureus,4.07%
same,Inhibition,Escherichia coli,3.98%
CC(C)[C@H](N)C(=O)OCCOCn1cnc2c(=O)nc(N)[nH]c21.Cl [VALACYCLOVIR HYDROCHLORIDE],Inhibition,Staphylococcus aureus,12.39%
same,Inhibition,Escherichia coli,2.88%
Cl.Nc1nc2ccc(OC(F)(F)F)cc2s1,Inhibition,Staphylococcus aureus,13.98%
same,Inhibition,Escherichia coli,2.43%
CC1(C)O[C@@H]2[C@@H](CO[C@@]3(COS(N)(=O)=O)OC(C)(C)O[C@@H]23)O1 [TOPIRAMATE],Inhibition,Staphylococcus aureus,3.5%
same,Inhibition,Escherichia coli,6.36%
CCOC(=O)[C@H](CCc1ccccc1)N[C@@H](C)C(=O)N1Cc2ccccc2C[C@H]1C(=O)O.Cl [QUINAPRIL HYDROCHLORIDE],Inhibition,Staphylococcus aureus,16.74%
same,Inhibition,Escherichia coli,4.26%
O=C(CCCN1CC=C(n2c(=O)[nH]c3ccccc32)CC1)c1ccc(F)cc1 [DROPERIDOL],Inhibition,Staphylococcus aureus,14.29%
same,Inhibition,Escherichia coli,-7.37%
CCC(C)(C)/N=C(\NC#N)Nc1cccnc1,Inhibition,Staphylococcus aureus,1.37%
same,Inhibition,Escherichia coli,-2.42%
CN(C)CCOC(C)(c1ccccc1)c1ccccn1.O=C(O)CCC(=O)O (stereo unspecified) [DOXYLAMINE SUCCINATE],Inhibition,Staphylococcus aureus,2.51%
same,Inhibition,Escherichia coli,3.89%
CNNCc1ccc(C(=O)NC(C)C)cc1.Cl [PROCARBAZINE HYDROCHLORIDE],Inhibition,Staphylococcus aureus,12.92%
same,Inhibition,Escherichia coli,-2.72%
C[C@]12CCC(=O)C=C1CC[C@@H]1[C@@H]2[C@@H](O)C[C@@]2(C)[C@H]1CC[C@]2(O)C(=O)COC(=O)CCC(=O)O [HYDROCORTISONE HEMISUCCINATE ANHYDROUS],Inhibition,Staphylococcus aureus,-27.4%
same,Inhibition,Escherichia coli,4.71%
Cc1sc(N)c(C(=O)c2cccc(C(F)(F)F)c2)c1C,Inhibition,Staphylococcus aureus,5.2%
same,Inhibition,Escherichia coli,-1.03%
CCCN1CCCC[C@H]1C(=O)Nc1c(C)cccc1C.Cl [ROPIVACAINE HYDROCHLORIDE],Inhibition,Staphylococcus aureus,13.36%
same,Inhibition,Escherichia coli,1.04%
CCc1ccc(CCOc2ccc(CC3SC(=O)NC3=O)cc2)nc1.Cl (stereo unspecified) [PIOGLITAZONE HYDROCHLORIDE],Inhibition,Staphylococcus aureus,3.82%
same,Inhibition,Escherichia coli,-0.97%
CCCC1O[C@@H]2C[C@H]3[C@@H]4CCC5=CC(=O)C=C[C@]5(C)[C@H]4[C@@H](O)C[C@]3(C)[C@]2(C(=O)CO)O1 (stereo partly specified) [BUDESONIDE],Inhibition,Staphylococcus aureus,6.99%
same,Inhibition,Escherichia coli,-1.42%
CCC(CO)NCCNC(CC)CO (stereo unspecified),Inhibition,Staphylococcus aureus,8.81%
same,Inhibition,Escherichia coli,2.87%
CN1CCC(=C2c3ccccc3CCc3sccc32)CC1.O=C(O)/C=C\C(=O)O,Inhibition,Staphylococcus aureus,4.8%
same,Inhibition,Escherichia coli,2.87%
C[C@@H](O)[C@H]1C(=O)N2C(C(=O)O)=C(S[C@@H]3CN[C@H](C(=O)N(C)C)C3)[C@H](C)[C@H]12 [MEROPENEM],Inhibition,Staphylococcus aureus,-14.17%
same,Inhibition,Escherichia coli,7.87%
CCOC(=O)[C@@H](CCc1ccccc1)N[C@@H](C)C(=O)N1CCC[C@H]1C(=O)O.O=C(O)/C=C\C(=O)O,Inhibition,Staphylococcus aureus,8.37%
same,Inhibition,Escherichia coli,-3.24%
C[C@]12C=CC(=O)C=C1CC[C@@H]1[C@@H]2C(=O)C[C@@]2(C)[C@H]1CC[C@]2(O)C(=O)CO [PREDNISONE],Inhibition,Staphylococcus aureus,12.15%
same,Inhibition,Escherichia coli,4.61%
Cl.Nc1c2c(nc3ccccc13)CCCC2 [TACRINE HYDROCHLORIDE],Inhibition,Staphylococcus aureus,10.46%
same,Inhibition,Escherichia coli,0.14%
O=C1c2c(O)cc(O)cc2O[C@H](c2ccc(O)c(O)c2)[C@@H]1O,Inhibition,Staphylococcus aureus,15.43%
same,Inhibition,Escherichia coli,-4.02%
N[C@@H]1CONC1=O [CYCLOSERINE],Inhibition,Staphylococcus aureus,14.71%
same,Inhibition,Escherichia coli,1.47%
CC(=O)OCC(=O)[C@@]1(O)CC[C@H]2[C@@H]3C[C@H](C)C4=CC(=O)C=C[C@]4(C)[C@H]3[C@@H](O)C[C@@]21C [METHYLPREDNISOLONE ACETATE],Inhibition,Staphylococcus aureus,6.17%
same,Inhibition,Escherichia coli,-0.44%
C[C@H]1O[C@@H](O[C@H]2[C@@H](O)C[C@H](O[C@H]3[C@@H](O)C[C@H](O[C@H]4CC[C@@]5(C)[C@H](CC[C@@H]6[C@@H]5C[C@@H](O)[C@]5(C)C(C7=CC(=O)OC7)CC[C@]65O)C4)O[C@@H]3C)O[C@@H]2C)C[C@H](O)[C@@H]1O (stereo partly specified),Inhibition,Staphylococcus aureus,15.53%
same,Inhibition,Escherichia coli,-7.29%
COc1cc2nc(N(C)CCCNC(=O)C3CCCO3)nc(N)c2cc1OC (stereo unspecified) [ALFUZOSIN],Inhibition,Staphylococcus aureus,6%
same,Inhibition,Escherichia coli,-0.93%
CC(C)c1nc(CN(C)C(=O)N[C@H](C(=O)N[C@@H](Cc2ccccc2)C[C@H](O)[C@H](Cc2ccccc2)NC(=O)OCc2cncs2)C(C)C)cs1 [RITONAVIR],Inhibition,Staphylococcus aureus,13.2%
same,Inhibition,Escherichia coli,-0.63%
C[C@H]1C[C@@H]2[C@H]([C@@H](O)C[C@@]3(C)[C@H]2CC[C@]3(O)C(=O)CO)[C@@]2(C)C=CC(=O)C=C12 [METHYLPREDNISOLONE],Inhibition,Staphylococcus aureus,7.4%
same,Inhibition,Escherichia coli,5%
CC#C[C@]1(O)CC[C@H]2[C@@H]3CCC4=CC(=O)CCC4=C3[C@@H](c3ccc(N(C)C)cc3)C[C@@]21C [MIFEPRISTONE],Inhibition,Staphylococcus aureus,11.2%
same,Inhibition,Escherichia coli,-7.81%
CNCCC=C1c2ccccc2CCc2ccccc21.Cl [NORTRIPTYLINE HYDROCHLORIDE],Inhibition,Staphylococcus aureus,3.19%
same,Inhibition,Escherichia coli,4.29%
Nc1nnc(-c2cccc(Cl)c2Cl)c(N)n1 [LAMOTRIGINE],Inhibition,Staphylococcus aureus,8.71%
same,Inhibition,Escherichia coli,4.49%
CCc1c(C)[nH]c2c1C(=O)C(CN1CCOCC1)CC2.Cl (stereo unspecified) [MOLINDONE HYDROCHLORIDE],Inhibition,Staphylococcus aureus,-5.38%
same,Inhibition,Escherichia coli,4.7%
O=C1CCc2ccc(OCCCCN3CCN(c4cccc(Cl)c4Cl)CC3)cc2N1 [ARIPIPRAZOLE],Inhibition,Staphylococcus aureus,-0.8%
same,Inhibition,Escherichia coli,1.89%
Cc1ncc([N+](=O)[O-])n1CCO [METRONIDAZOLE],Inhibition,Staphylococcus aureus,17.23%
same,Inhibition,Escherichia coli,2.82%
CC(C)Cc1ccc(C(C)C(=O)O)cc1 (stereo unspecified) [IBUPROFEN],Inhibition,Staphylococcus aureus,-8.87%
same,Inhibition,Escherichia coli,0.37%
NC(CO)(CO)CO.O=C(c1ccccc1)c1ccc2n1CCC2C(=O)O (stereo unspecified) [KETOROLAC TROMETHAMINE],Inhibition,Staphylococcus aureus,4.45%
same,Inhibition,Escherichia coli,-3.99%
COC(=O)[C@H](c1ccccc1Cl)N1CCc2sccc2C1 [CLOPIDOGREL],Inhibition,Staphylococcus aureus,12.7%
same,Inhibition,Escherichia coli,-0.51%
COC(=O)Nc1nc2cc(C(=O)c3ccccc3)ccc2[nH]1 [MEBENDAZOLE],Inhibition,Staphylococcus aureus,7.86%
same,Inhibition,Escherichia coli,3.86%
Cc1ccc(-c2cc(C(F)(F)F)nn2-c2ccc(S(N)(=O)=O)cc2)cc1 [CELECOXIB],Inhibition,Staphylococcus aureus,5.39%
same,Inhibition,Escherichia coli,6.38%
Cc1ccc(O)c([C@H](CCN(C(C)C)C(C)C)c2ccccc2)c1.O=C(O)C(O)C(O)C(=O)O [TOLTERODINE TARTRATE],Inhibition,Staphylococcus aureus,-0.49%
same,Inhibition,Escherichia coli,-0.28%
CC(C)NCC(O)COc1ccc(COCCOC(C)C)cc1.CC(C)NCC(O)COc1ccc(COCCOC(C)C)cc1.O=C(O)/C=C/C(=O)O (stereo unspecified) [BISOPROLOL FUMARATE],Inhibition,Staphylococcus aureus,7.74%
same,Inhibition,Escherichia coli,1.99%
O=c1c(-c2ccccc2)c1-c1ccccc1 [DIPHENCYPRONE],Inhibition,Staphylococcus aureus,-9.91%
same,Inhibition,Escherichia coli,6.71%
CC(C)c1ccc2c(c1)c(SC(C)(C)C)c(CC(C)(C)C(=O)O)n2Cc1ccc(Cl)cc1,Inhibition,Staphylococcus aureus,10.09%
same,Inhibition,Escherichia coli,5.68%
CC(C)(C)C(O)/C=C/c1ccc2c(c1)OCO2 (stereo unspecified) [STIRIPENTOL],Inhibition,Staphylococcus aureus,0.92%
same,Inhibition,Escherichia coli,6.07%
CC1CNc2c(cccc2S(=O)(=O)N[C@@H](CCCNC(=N)N)C(=O)N2CC[C@@H](C)C[C@@H]2C(=O)O)C1 (stereo partly specified) [ARGATROBAN],Inhibition,Staphylococcus aureus,5.54%
same,Inhibition,Escherichia coli,-1.85%
O=C1[C@H](CC[C@H](O)c2ccc(F)cc2)[C@@H](c2ccc(O)cc2)N1c1ccc(F)cc1 [EZETIMIBE],Inhibition,Staphylococcus aureus,5.57%
same,Inhibition,Escherichia coli,-0.7%
